Only some compounds are listed: those with a hit (about 0.26% of all), similar ones and a draw of the others.
MBNL1 CUG block – inhibitors of human MBNL1 binding to CUG repeat RNA. Potency, µM (top dose mostly 57.5 µM), inactives show at the top dose activity change, negative = inhibition, actives largely listed as inhibitors. AID 2675. actives 0.036% (n = 280,000). Q9NR56. TR-FRET MBNL1-His/biotin-(CUG)12 binding, 665/545 ratio; active = well fitted inhibition curve with a large enough effect in the signal ratio, with a control signal flat, not every such curve was filed as active; inconclusive = small, poorly fitted or top-dose-only effect, or effect the other way, or a change in a side signal; inactive = no such curve, though single readings can be large or run the other way; the % refers to the signal ratio; also: potency is read from the fitted curve at half-maximal effect; % is scaled to controls: 0 for no effect and ±100 for the full control effect
Target sequence (Q9NR56 whole entry, looked up): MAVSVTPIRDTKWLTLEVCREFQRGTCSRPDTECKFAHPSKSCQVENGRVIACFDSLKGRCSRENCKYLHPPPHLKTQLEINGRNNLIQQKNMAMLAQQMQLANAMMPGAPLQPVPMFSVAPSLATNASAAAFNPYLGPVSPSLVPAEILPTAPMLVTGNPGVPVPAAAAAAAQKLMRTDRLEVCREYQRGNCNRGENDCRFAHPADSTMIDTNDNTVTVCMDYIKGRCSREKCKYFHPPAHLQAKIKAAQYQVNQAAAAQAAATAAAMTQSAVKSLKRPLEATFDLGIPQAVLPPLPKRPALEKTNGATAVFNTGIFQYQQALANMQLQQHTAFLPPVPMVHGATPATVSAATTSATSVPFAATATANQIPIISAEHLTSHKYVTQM
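His-tagged MBNL1 binding to biotinylated (CUG)12 RNA was measured by TR-FRET using terbium anti-His antibody (0.055 ng/ul final) and streptavidin-XL665 (5 nM final). Compounds were titrated 92 nM to 58 uM; 60 min at room temperature.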
TSHR antag – human thyrotropin receptor antagonism; P16473; TSHR-expressing cells, TSH-stimulated cAMP HTRF, 2 h; active compounds read low; activity change, negative = inhibition, % at 11.5 µM; actives 0.2% (n = 330,000); AID 504810;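 active = activity change below a set negative limit, meaning inhibition stronger than a set level, cut at about -70% in these data; inconclusive = activity change between two set negative limits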; also: % is scaled to controls: 0 for no effect and ±100 for the full control effect
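Read-out is FRET at 665 nm (cryptate excitation 337 nm) from a cryptate-tagged anti-cAMP antibody, competed by cell cAMP against cAMP-d2. Compounds are tested on freshly harvested TSHR cells challenged with 4nM TSH (EC80) for 2 hours at 37 deg C.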
PTAP TSG101 blk – blocks PTAP/TSG101 interaction to inhibit HIV-1 budding; Q99816; Fluorescence polarization, FITC-PTAP peptide / Tsg101 binding; Potency, µM (doses to about 115 µM), without a hit: at the highest dose activity change, negative = inhibition, usual class: inhibitors; 340,000 tested, under 10 active; active = well fitted inhibition curve with a large enough effect in the main read-out, with a control signal flat, not every such curve was filed as active; inconclusive = small, poorly fitted or top-dose-only effect, or effect the other way, or a change in a side signal; inactive = no such curve, though single readings can be large or run the other way; also: potency is read from the fitted curve at half-maximal effect; % of control where 0% means no effect
Target sequence (Q99816 whole entry, looked up): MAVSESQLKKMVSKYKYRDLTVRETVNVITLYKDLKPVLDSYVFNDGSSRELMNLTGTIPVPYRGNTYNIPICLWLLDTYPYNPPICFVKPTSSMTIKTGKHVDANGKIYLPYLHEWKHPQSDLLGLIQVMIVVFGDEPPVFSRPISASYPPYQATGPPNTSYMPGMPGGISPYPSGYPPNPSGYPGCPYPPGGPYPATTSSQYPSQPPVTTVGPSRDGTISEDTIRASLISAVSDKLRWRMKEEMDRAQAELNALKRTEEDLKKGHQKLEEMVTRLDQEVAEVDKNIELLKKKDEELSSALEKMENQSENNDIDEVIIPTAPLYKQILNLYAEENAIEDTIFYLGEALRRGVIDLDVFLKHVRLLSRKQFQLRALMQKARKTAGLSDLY
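Compounds were pin-transferred onto Tsg101 binding domain (10 uM final) in HEPES pH 7.5 buffer, then FITC-PTAP peptide was added at 50 nM final. After 20 min at RT, polarization reported peptide displacement across a qHTS concentration series.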
a7 integrin act – activators of alpha7 integrin expression for muscular dystrophy; alpha7betagal myoblasts, beta-gal FDG fluorescence, 48 h; Potency, µM (titrated, usually from 38.3 µM), inactives show top-dose activation, actives largely listed as activators; actives 0.064% (n = 350,000);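 also: potency is read from the fitted curve at half-maximal effect; 100% = response of the positive control SU9516; nearly all actives have a fitted effect of over 60% in size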
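Alpha7betagal+/- myoblasts (passage 13) were plated 16-24 hr, then exposed to compounds (1:260 dilution of DMSO stock) for 48 hours at 37C. After MPER lysis, β-galactosidase reporter activity was read as FDG fluorescence (ex 480/em 540) after 30 minutes.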
TCR act – activators of T cell receptors; primary human leukocytes, anti-CD3, IL-2 HTRF, 48 h; Potency, µM (top dose mostly 9.22 µM), without a hit: top-dose activation of IL-2 secretion, usual class: activators; 330,000 tested, under 10 active; AID 504894; also: % of control where 0% means no effect
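Readout: HTRF IL-2, Eu-cryptate/d2 antibody pair, 320nm excitation, 665nm emission. Stimulus: a-CD3 beads, no co-stimulation. Cells: primary human leukocytes. Exposure: 48 hr with compound.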
CBFb RUNX1 block – inhibitors of human CBF-beta and RUNX1 interaction; AlphaScreen CBFb-His/RUNX1-biotin binding, biochemical; 230,000 tested, under 10 active; Q01196+Q13951; Potency, µM (top dose mostly 59.8 µM), inactives show at the top dose activity, negative = inhibition, hits mostly inhibitors; AID 1477; also: % of control where 0% means no effect
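Compounds were screened at multiple concentrations against a preformed CBF-beta(His)/RUNX1(biotin) complex (30 nM of each) for 15 min at room temperature, followed by 90 min with nickel and streptavidin beads and AlphaScreen reading.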
An asterisk follows results filed as active; ? = inconclusive; nt = no result shown; [ ] = another dose, or the depositor's remark. Unless noted, calls follow the shape of the dose curve; as a rule, active = well fitted curve in the direction sought with a large enough effect; inconclusive = small, poorly fitted or top-dose-only effect, or another doubt; inactive = no such curve, though single readings can be large; an effect the other way counts as inactive or inconclusive.

SMILES	MBNL1 CUG block	TSHR antag	PTAP TSG101 blk	a7 integrin act	TCR act	CBFb RUNX1 block
N#CCNC(=O)C1c2ccccc2Oc2ccccc21	-4.1%	-7.4	1.4%	-8.7%	nt	nt
O=C(O)CCCNC(=O)CCn1nnc2ccccc2c1=O	7.1%	-2.0	2.4%	11.2µM*	-1.6%	-1.8%
COc1ccc(OC2C=CC(C#Cc3ccc(Br)cc3)OC2CO)c(C(C)(C)C)c1 (stereo unspecified)	nt	nt	nt	nt	nt	-1.5%[13.1 µM]
CN(C(=O)c1cc2c(=O)n3ccccc3nc2n1C)C1CCCCC1	?	39.2	nt	-21.9%	-5.5%	nt
COc1ccc(-n2nc(C(=O)NCC(=O)NCCCN3CCN(C)CC3)c3ccccc3c2=O)cc1	?	-100.2*	-0.9%	?	1.6%	nt
C=C(C)CC(C)(C)C	nt	nt	nt	nt	nt	0.5%
Nc1c(C(=O)NCc2ccc3c(c2)OCO3)nnn1CC(=O)Nc1ccc(Br)cc1	-14.0%	-114.4*	-3.0%	-25.8%	2.5%	nt
CCn1c(=O)c([N+](=O)[O-])c(Cl)c2ccccc21	5.7%	-79.2*	0.9%	-61.9%	8.4%	9.0%
CC(C)C[C@@H](CC(=O)N[C@@H](CCC(=O)O)CC(=O)O)NC(=O)[C@@H]1CNCC[C@H]1NC(=O)C[C@@H](NC(=O)C[C@H](Cc1c[nH]c2ccccc12)NC(=O)[C@@H]1CCCC[C@H]1N)C(C)C	nt	nt	nt	nt	nt	6.9%
CCS(=O)(=O)N1CCN(c2ccc([N+](=O)[O-])c(NCC3CCCO3)c2)CC1 (stereo unspecified)	?	-7.7	-1.2%	10µM*	-0.9%	-1.7%
CS(=O)(=O)N(CC(=O)N1CCOCC1)c1cccc(F)c1	-2.5%	-93.2*	-3.9%	12.8%	nt	nt
O=C(CSc1cccc2cccnc12)N/N=C/c1ccc(O)cc1	14.1%	-77.5*	-8.8%	8.1%	-4.3%	8.1%
O=c1[nH]c(Nc2ccccc2Cl)cc2ccccc12	nt	nt	-7.7%	3.2%	2.0%	nt
NS(=O)(=O)c1ccc(CCNC(=O)c2ccc(Cl)s2)cc1	-0.5%	3.8	-1.9%	35.8%	-5.5%	nt
CC(C)(C=O)C1=CC(=O)c2ccccc2C1=O	?	-86.5*	-3.9%	-46.1%	-0.8%[46.1 µM]	3.7%
COc1cccc(/C=N/NC(=O)CSc2cccc3cccnc23)c1	?	-3.6	-5.9%	-76.5%	-4.1%	-17.4%
CC(C(=O)Nc1ccc(C#N)cc1)N(C)CC(=O)Nc1cccc(F)c1 (stereo unspecified)	-14.4%	4.8	-6.1%	3.98µM*	-2.1%	-19.0%
CC1(CCc2ccccc2)NC(=O)N(CC(=O)N2CC(=O)Nc3ccccc32)C1=O (stereo unspecified)	nt	-76.8*	-0.7%	52.4%	6.5%	-9.2%
NC(=O)C1CCN(c2nc(-c3cccc4sc5ccccc5c34)cs2)CC1	nt	-17.0	nt	nt	nt	nt
CC(C)COc1cccc(-c2cc(C(=O)Nc3ccon3)c3ccccc3n2)c1	-6.0%	-118.7*	-0.8%	-20.8%	0.1%	nt
Cc1cccc(OCC(=O)Nc2nc3ccc([N+](=O)[O-])cc3s2)c1	8.8%	-31.7	0.4%	17.2%	5.5%	-15.9%
Cc1cccc(OCC(=O)Nc2nc3ccc([N+](=O)[O-])cc3s2)c1C	-0.2%	-75.9*	-0.8%	12.2%	5.7%	-1.4%
Cc1nc2ccccc2n1CC(=O)N/N=C\C=C\c1ccccc1	?	-80.7*	-4.4%	-8.2%	7.2%	-3.5%
CC(C)C(C(=O)O)N1C(=O)/C(=C/c2ccc(Br)cc2)SC1=S (stereo unspecified)	nt	nt	nt	nt	nt	-7.2%
COc1ccc2[nH]cc(CCO)c2c1	nt	nt	nt	nt	nt	-0.6%
SMILES	MBNL1 CUG block	TSHR antag	PTAP TSG101 blk	a7 integrin act	TCR act	CBFb RUNX1 block
CN1C(=O)N(C)C2=NNC=NC2(O)C1=O (stereo unspecified)	nt	nt	nt	nt	nt	12.9%
O=C(Nc1ccc2c(c1)CCC2)c1cc(S(=O)(=O)Nc2ccc(F)cc2)c(Cl)cc1Cl	nt	-76.0*	-2.2%	-27.6%	-2.0%[46.1 µM]	-5.2%
CCCC(=O)N1CCN(c2ccc(NC(=O)c3cc4ccccc4o3)cc2Cl)CC1	10.2%	-86.7*	-5.1%	-60.0%	5.4%	4.8%
COc1cc(C(=O)Nc2ccc(NC(=O)C3CCCCC3)nc2)cc(OC)c1OC	-2.3%	-5.6	-4.4%	4.1%	9.5%	nt
CN(C)/C=N/c1nccc(-c2cccs2)n1	nt	-1.2	-1.7%	8.91µM*	-1.4%	-10.1%
Cc1ccccc1C(=O)Nc1nnc(SC(C)C)s1	nt	0.2	-2.3%	10µM*	0.7%	-10.0%
CCC(=O)N1CCN(c2ccc(NC(=O)c3cc4ccccc4o3)cc2Cl)CC1	0.8%	-36.1	-2.8%	-28.0%	-5.5%	6.7%
CCOc1ccccc1-n1c(=S)sc2c(=O)n(-c3ccc(F)cc3)c(SCC(=O)O)nc21	6.2%	-70.9*	-6.6%	36.2%	7.1%	nt
Cc1c(F)cccc1NC(=O)CCCCCC1NC(=O)NC1C (stereo unspecified)	0.282µM*	16.9	0.5%	6.9%	0.4%	nt
COCC(C)NC(=O)C1c2ccccc2Oc2ccccc21 (stereo unspecified)	-7.7%	-120.1*	-11.6%	5.2%	4.4%	nt
CCOc1ccc(C=C2SC(=O)N(CCN)C2=O)cc1	nt	nt	nt	nt	nt	10.1%
Cc1ccc(SCC(CC(C)C)N2CCN(C)CCC2=O)cc1 (stereo unspecified)	nt	nt	nt	nt	nt	-1.3%
O=C(NCCC1=CCCCC1)C(=O)NCC1OCCCN1S(=O)(=O)c1cc(F)ccc1F (stereo unspecified)	-2.1%	-96.4*	-5.1%	-31.4%	1.5%	24.0%
CCC(=O)OCCNc1cc(Sc2nccn2C)c2nonc2c1[N+](=O)[O-]	?	-96.9*	-2.5%	-50.5%	-4.7%[46.1 µM]	-5.8%
CC1Cc2cc(-c3csc(NC(=O)Cc4cccs4)n3)ccc2N1S(C)(=O)=O (stereo unspecified)	-5.4%	-72.3*	1.9%	-19.1%	1.8%	4.9%
COc1cccc(C(=O)Nc2ccc(NC(=O)C3CCCCC3)nc2)c1	-5.2%	-103.0*	-0.5%	3.6%	8.5%	nt
O=C(CC1C(=O)NCCN1CC1CCCCC1)NCc1cccc(F)c1F (stereo unspecified)	-5.5%	0.3	-0.7%	0.4%	-0.9%	2.3%
COc1ccc(/C=N/NC(=O)c2ccccc2)cc1CN1CCN(c2ccc(F)cc2)CC1	-3.0%	6.4	0.8%	1.6%	-6.7%	-3.0%
